Compound activity (PubChem BioAssay)
HIF act = HIF pathway transcriptional activation; activation, % at 7.5 µM (by protocol); U2OS HRE-luciferase reporter, luminescence; normalized: DMSO 0%, desferrioxamine 100%; AID 1910; 0.32% of 300,000 active;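 active = mean activation of at least 10% of the iron chelator positive control signal, with at least half of replicates also reaching 10%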
ALR H2O2 inh = human ALR oxidase inhibition via reduced H2O2. purified ALR, DTT oxidation, H2O2 HRP-luminol luminescence. inhibition, % (concentration not given with the values). 3.8% of 290,000 active. AID 485317;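 active = mean replicate inhibition above about 79%, with every replicate also reaching it, limit read from the data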
Target sequence (P55789 whole entry, looked up): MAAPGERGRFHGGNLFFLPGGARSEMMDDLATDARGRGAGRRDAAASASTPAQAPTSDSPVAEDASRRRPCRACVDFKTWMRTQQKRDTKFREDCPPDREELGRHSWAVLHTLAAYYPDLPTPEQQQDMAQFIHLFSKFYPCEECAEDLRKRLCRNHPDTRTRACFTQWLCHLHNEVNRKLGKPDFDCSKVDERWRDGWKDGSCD
AI-2 QS mod = modulates the Vibrio harveyi AI-2 quorum sensing system; 0.4% of 300,000 active; activity change, % at 7.5 µM; Vibrio harveyi JMH597 AI-2 luminescence/OD600 ratio, 9 h; active compounds read low; strain lacks LuxN and CqsS sensors; 0 = neutral-control median; AID 2094; in the data active = activity change below about -75%, passing the limit was not always enough;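 also: luminescence divided by OD600 gain over 9 h not by final OD600 alone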
SUMO Mot1 rescue = blocks SUMOylation pathway, rescuing yeast Mot1-301 growth; growth rescue, % at 18.8 µM; 1% of 320,000 active; AID 2716; S. cerevisiae Mot1-301 growth rescue, ATP luminescence, 38.5C; percent above DMSO median, 100 means doubled;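 active = every valid replicate shows activation above 250% relative to neutral control wells; inactive = the rest, any valid replicate at or below 250%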;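 also: OY570 slx delta 5 strain wells were the positive control but not used for scaling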
Active calls of the source: *; nt = no result shown. This is a sample that favours compounds with a hit; in the whole collection about 4.8% have one here.

SMILES	HIF act	ALR H2O2 inh	AI-2 QS mod	SUMO Mot1 rescue
Cc1nn(S(=O)(=O)c2ccc(F)cc2)c(C)c1S(=O)(=O)N1CCOCC1	0	2	3	-16
O=C(CCSc1ccc(Cl)cc1)N1CCN(c2ccc(O)cc2)CC1	1	100*	-6	259
CCOC(=O)c1ccc(S(=O)(=O)Nc2cc(C(=O)O)ccc2Cl)cc1	0	99*	12	129
COc1cc(/C=N/N2CCN(c3ccccc3OC)CC2)ccc1O	1	99*	5	9
CCn1c(CNc2ccc(F)cc2)nnc1SCCN1CCCCC1	1	98*	0	-5
O=C(NCc1ccc(Cl)cc1)C1CCN(S(=O)(=O)c2cccnc2)CC1	0	3	-79*	-3
COc1ccc(CNC(=O)C2CC(=O)N(C3CCCC3)C2)cc1 (stereo unspecified)	0	3	23	-1
Cc1cc(C(=O)CSc2nnnn2-c2ccccc2)c(C)n1CCc1ccccc1	-1	-3	23	-2
C=CCn1c(SCC(=O)Nc2ccccc2C)nc(O)cc1=O	-1	92*	37	-13
CCc1cccc(OCC(=O)Nc2ccc(S(=O)(=O)Nc3onc(C)c3C)cc2)c1	nt	95*	20	6
Cc1csc(=O)n1CC(=O)OCC(=O)NCc1ccc(F)cc1	0	0	nt	82
Cc1cc(S(=O)(=O)c2ccc([N+](=O)[O-])cn2)ccc1Br	5	-3	30	379*
COc1ccc(S(=O)(=O)N2CCc3ccccc32)cc1C(=O)N1CCOCC1	0	nt	33	4
CCOC(=O)C(C(=O)OCC)N(C#N)c1nc(SC)nc(N(C)C)n1	0	5	0	211
CCC(C)c1ccc2oc(-c3ccc(NC(=O)Cn4cnc5c(=O)n(C)c(=O)n(C)c54)cc3)nc2c1 (stereo unspecified)	10*	-1	3	51
CCOC(=O)c1ccc(NC(=O)C2CCN(S(=O)(=O)c3c(C)nn(C)c3C)CC2)cc1	0	98*	21	-6
COc1ccc(CCNc2oc(-c3ccco3)nc2C#N)cc1	0	25	35	4
COc1ccc(CCNC(=O)c2c(O)c3c([nH]c2=O)CCCC3)cc1OC	nt	-2	nt	58
COC(=O)c1ccccc1NC(=O)COC(=O)CO/N=C(\C)c1ccc2c(c1)OCO2	0	2	10	3
COc1ccc(C2(C)NC(=O)N(CC(=O)Nc3ccc(Br)cc3F)C2=O)cc1OC (stereo unspecified)	0	-2	4	143
O=S(=O)(NCC(c1ccco1)N1CCc2ccccc21)c1ccccc1 (stereo unspecified)	-21	97*	15	-17
CC(=O)/C(=N/Nc1cccc(C)c1)N1CCOCC1	1	99*	25	-13
CCOCCn1c(=O)c2c(nc3n2CCCN3CCc2ccccc2)n(C)c1=O	0	2	18	-7
O=[N+]([O-])c1c(Nc2ccccc2O)cc(N2CCOCC2)c2nonc12	0	-43	34	9
CCOC(=O)N1CCN(C(=O)c2ccc(Cn3c(=S)[nH]c4cc(OCC)c(OCC)cc4c3=O)cc2)CC1	18*	8	3	-5
SMILES	HIF act	ALR H2O2 inh	AI-2 QS mod	SUMO Mot1 rescue
Cc1nc2ccccc2n1CC(=O)c1ccccc1	-1	-6	12	345
Cc1c(NC(=O)COC(=O)Cc2ccc(F)cc2)c(=O)n(-c2ccccc2)n1C	0	2	14	-26
O=C(Nc1ccc(Cl)cc1)C1CCCN(S(=O)(=O)c2cnc[nH]2)C1 (stereo unspecified)	nt	96*	25	-15
CC(C)=C1SC(N2CCN(c3ccc(C)cc3)CC2)=NC1=O	0	94*	15	nt
CCn1nc(CC(C)C)cc1C(=O)N1CCCC(Nc2ccc(F)cc2)C1 (stereo unspecified)	0	60	21	-1
O=C(CSc1nc(=O)n(CCCN2CCOCC2)c2c1CCC2)Nc1ccc(F)cc1	1	98*	20	3
Cc1nn(CC(=O)Nc2c(F)c(F)cc(F)c2F)c(=O)c2cccn12	0	4	40	125
O=C(COC(=O)C12CC3CC(CC(Br)(C3)C1)C2)Nc1ccc2[nH]c(=O)[nH]c2c1	0	0	28	-2
O=C1CN(CC(=O)NC2CCCc3ccccc32)CCN1 (stereo unspecified)	0	-1	23	-14
O=[N+]([O-])c1cc2c(cc1/C=N/n1c(-c3ccccc3)n[nH]c1=S)OCO2	1	87*	0	-6
O=[N+]([O-])c1ccc(S(=O)(=O)c2ccccc2)nc1	-1	98*	32	169
O=[N+]([O-])c1cc2c(cc1/C=N/n1c(-c3ccccn3)n[nH]c1=S)OCO2	-1	21	23	-6
CC(=O)Nc1ccc(S(=O)(=O)N(C)CC(=O)Nc2ccccc2N2CCCC2)cc1	-1	99*	4	-1
Cc1ccc(-c2nc(CS(=O)(=O)CC(=O)NC3CCCCCC3)c(C)o2)cc1	0	-1	nt	-19
COc1ccc(OCCn2cnc(Cl)c2Cl)cc1	0	nt	-2	nt
CC1(C)CC(=O)C(=Cc2cn(CCC#N)nc2-c2ccc(F)cc2)C(=O)C1	0	95*	26	-7
Nc1nonc1-n1nnc(C(=O)N/N=C/c2ccccc2)c1CN1CCc2ccccc21	-1	nt	25	-8
CC1CCCC(C)N1c1nnc(N)s1 (stereo unspecified)	0	95*	4	15
O=C(O)/C=C\C(=O)Nc1ccc(N2CCN(c3ccc(F)cc3)CC2)cc1	0	98*	19	53
COc1ccc(C(=O)CSC#N)cc1OC	2	99*	-55	-50
Cc1cc(C)c(NC(=O)CSc2nc(=O)n(CCN3CCOCC3)c3c2CCCC3)c(C)c1	0	12	1	3
COc1ccc(CC2=CC(=O)c3ccccc3C2=O)cc1	6	50	1	-6
c1ccc(N2CCN(c3nc(-c4cccs4)nc4ccccc34)CC2)cc1	0	8	8	825*
CCc1ccc([C@@H]2CC=C(C(=O)O)[C@H](c3ccccc3F)N2S(=O)(=O)c2ccc(C)cc2)cc1	nt	4	nt	302*
CC(Cc1ccccc1)NC(=O)CN1C(=O)c2ccccc2S1(=O)=O (stereo unspecified)	1	-2	31	-5
SMILES	HIF act	ALR H2O2 inh	AI-2 QS mod	SUMO Mot1 rescue
COc1ccc(NC2CCCN(C(=O)c3csc(C(C)C)n3)C2)cc1 (stereo unspecified)	-1	99*	12	-8
CCOc1ccc(C(=O)N2CCc3ccccc32)cc1OCC	-1	-6	36	-7
CC1(c2ccccc2)NC(=O)N(CC(=O)Nc2ccccc2N2CCCCC2)C1=O (stereo unspecified)	0	1	0	-11
CCn1c(C)nc2cc(C(=O)NNC(=S)Nc3ccc(C)cc3)ccc21	0	86*	20	-3
COC(=O)[C@@]12CCCCN1[C@H](c1ccc(-c3cccc(Cl)c3)cc1)[C@H]1C(=O)N(C)C(=O)[C@H]12	0	3	29	322
Cc1cccc2cc(/C=N/NC(=O)c3ccccc3O)c(Cl)nc12	1	2	15	-7
N#C/C(=N\Nc1ccc(F)cc1)C(=O)C1CC1	0	98*	12	34
O=S(=O)(c1ccc(S(=O)(=O)N(Cc2ccccc2)Cc2ccco2)cc1)N1CCCC1	0	94*	30	-22
CC(C)(C)c1cc(-c2n[nH]c(=S)n2-c2ccccc2F)n[nH]1	2	91*	6	19
